High-throughput results as filed in PubChem.
Keap1-Nrf2 PPI = Keap1-Nrf2 protein-protein interaction inhibitors, primary screen, biochemical, fluorescence polarization, single point; hit rate 0.15% among 340,000; AID 504523, 2011; Keap1 Kelch-Nrf2 peptide fluorescence polarization, 1536-well; Kelch-like ECH-associated protein 1 (Homo sapiens), Q14145; inhibition, % at 9.4 µM; in the data active = inhibition above about 12%;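 note: human Keap1 Kelch domain with fluorescein labeled Nrf2 9mer peptide probe; 0% = neutral control wells and 100% = peptide positive control; higher means more block of Keap1 binding to Nrf2 peptide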
E coli Lon inh = inhibitors of E. coli Lon protease, primary screen, biochemical, fluorescence polarization; P0A9M0; purified E. coli Lon protease; inhibition, % at 7.94 µM; hit rate 0.42% among 360,000; AID 602123, 2011; in the data active = inhibition above about 13%, passing the limit was not always enough;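 note: 0% = enzyme with probe and DMSO and 100% = no enzyme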
Target sequence (P0A9M0 whole entry, looked up): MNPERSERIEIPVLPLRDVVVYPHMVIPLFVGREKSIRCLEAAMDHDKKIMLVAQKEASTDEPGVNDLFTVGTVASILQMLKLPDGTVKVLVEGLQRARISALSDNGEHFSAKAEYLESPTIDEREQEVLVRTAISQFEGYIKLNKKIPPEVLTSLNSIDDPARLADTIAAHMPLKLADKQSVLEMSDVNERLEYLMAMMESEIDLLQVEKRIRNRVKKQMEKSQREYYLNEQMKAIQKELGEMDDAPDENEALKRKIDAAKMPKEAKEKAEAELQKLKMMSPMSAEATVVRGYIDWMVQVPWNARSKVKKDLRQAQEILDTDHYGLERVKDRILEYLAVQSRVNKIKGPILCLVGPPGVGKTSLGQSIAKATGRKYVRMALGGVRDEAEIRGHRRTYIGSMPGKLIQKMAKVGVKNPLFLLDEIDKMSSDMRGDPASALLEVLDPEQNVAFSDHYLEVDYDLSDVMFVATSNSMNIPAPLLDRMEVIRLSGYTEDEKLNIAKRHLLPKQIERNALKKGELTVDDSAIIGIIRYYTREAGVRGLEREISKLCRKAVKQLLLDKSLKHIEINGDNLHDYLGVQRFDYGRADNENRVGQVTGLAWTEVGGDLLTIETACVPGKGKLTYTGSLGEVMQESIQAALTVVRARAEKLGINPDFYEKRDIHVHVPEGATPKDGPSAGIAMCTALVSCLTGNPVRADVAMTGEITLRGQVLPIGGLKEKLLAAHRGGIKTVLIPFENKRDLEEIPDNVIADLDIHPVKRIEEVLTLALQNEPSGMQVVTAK
RTF Ca sens inh = cardiac RTF calcium sensitivity inhibitors, primary screen, biochemical, IANBD-TnC fluorescence, EC70 calcium | Troponin I, cardiac muscle (Homo sapiens) + Troponin T, cardiac muscle (Homo sapiens) + … | IANBD-labeled cardiac RTF, Ca2+ fluorescence | inhibition, % at 7.15 µM | hit rate 0.12% among 340,000;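 active = inhibition above the mean inhibition of all tested compounds plus 3 SD, cut at about 17% in these data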;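 note: assay run at fixed EC70 calcium of 1.6 mM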
cardiac RTF act = cardiac RTF calcium sensitivity activators, primary screen, biochemical, IANBD-TnC fluorescence, EC20 calcium. Troponin I, cardiac muscle (Homo sapiens) + Troponin T, cardiac muscle (Homo sapiens) + …. IANBD-labeled TnC RTF fluorescence at EC20 calcium; 0% EC20 calcium, 100% full calcium. activation, % at 7.2 µM. hit rate 0.24% among 340,000;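 active = activation above the mean over all tested compounds plus 3 SD, cut at about 30% in these data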;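 note: rise in fluorescence read as greater calcium sensitivity of cardiac thin filaments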
LANA DNA inh = inhibitors of KSHV C-LANA binding to DNA, primary screen, biochemical, fluorescence polarization, FAM-LBS DNA, MBP-C-LANA, single point | AID 504423, 2011 | hit rate 0.078% among 340,000 | Kaposi's sarcoma herpesvirus LANA C-terminal domain (residues 932-1162) DNA binding | inhibition, % at 9 µM;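 active = highest replicate inhibition at or above 60% at 9 µM, even if other replicates fall short; inactive = all replicates below 60% inhibition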;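 note: 0% = neutral control wells and 100% = 4 µM acridine orange control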
Keap1 TSA = Keap1 Kelch domain binders by thermal stabilisation, dose response, biophysical, thermal shift, RT-PCR instrument, cherry-pick | shares compounds with Keap1-Nrf2 PPI | delta Tm; stronger effect = higher value | AID 651823, 2012 | hit rate 8% among 400 | max delta Tm, degrees C; in the data active = max delta Tm above about 0.48 degrees C
Dye-only ctr = Sypro Orange dye melt without protein, dose response, artefact control for Keap1-Nrf2 interaction inhibitor project, biochemical, thermal shift counterscreen, cherry-pick; Sypro Orange dye-only thermal melt, no protein, delta Tm; top dose 26 µM; delta Tm, degrees C (concentration not given with the values); AID 651858, 2012; 140 tested, under 10 active; shares compounds with Keap1-Nrf2 PPI;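 active = at highest dose tested, delta Tm positive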
eLon confirm = E. coli Lon protease inhibitor retest, confirmation, biochemical, fluorescence polarization; shares compounds with E coli Lon inh; purified E. coli Lon; inhibition, % at 7.94 µM; hit rate 31% among 1,400; AID 602230, 2012; in the data active = inhibition above about 16%;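 note: 0% = enzyme with probe and DMSO and 100% = no enzyme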
The depositor's hits bear a star; i = inactive; · = no result given; + = active, no number. Most compounds without a hit are left out; they make up all but 0.74% or so of the library.

SMILES	Keap1-Nrf2 PPI	E coli Lon inh	RTF Ca sens inh	cardiac RTF act	LANA DNA inh	Keap1 TSA	eLon confirm	others
O=C1NC2=C(C(=O)CCC2)C(c2ccccc2Cl)N1 (configuration not stated)	1	2	-22	19	0	·	·
CCOC(=O)CCC(=O)NCc1ccc2c(c1)cc(C)n2C	-1	39*	-27	16	1	·	-4
CCCNC(=O)c1ccc2c(=O)c(O)c(-c3ccc(F)cc3)[nH]c2c1	-6	163*	4	1	-1	·	100*
CCCCOc1ccccc1C1NC(=O)NC(C)=C1C(=O)OCCOC (configuration not stated)	-5	4	3	12	-1	·	·
Cc1cc[n+](-c2[nH]c(=O)sc2/C=N/N=C(\[O-])c2ccccc2)cc1C	43*	68*	-60	55*	62*	-0.04	125*
COCC(=O)NCc1ccc2c(c1)cc(C)n2C	-2	11	-5	-1	4	·	·
CN(C)CCNc1ccc2ncn3c4ccc(O)cc4c(=O)c1c23	38*	+	-185	170*	114*	-0.13	+
CCc1nc2c(OCC3CCCCC3)cccn2c1N(C)C(=O)c1ccccc1F	·	4	·	·	·	·	·
COc1ccc(Oc2c(OC)cc(NCc3ccc(CN)cc3)c3ncccc23)cc1	·	-15	·	·	·	·	·
CCOC(=O)c1cc2c(c(CCO)n1)[C@@H](CCO)N(S(=O)(=O)C(C)(C)C)C2	2	1	-6	-5	0	·	·
CN1C(=O)NC(c2ccccc2[N+](=O)[O-])C2=C1CCCC2=O (configuration not stated)	29*	+	-64	38*	46	0.01	+	Dye-only ctr=-34
CCc1nc2ccc(C(=O)NCCN(C)C)cn2c1N(CC)CCOC	·	-1	·	·	·	·	·
CCCCCCCCN1C(=O)[C@H](CC(=O)N2CCN(C(=O)OCC)CC2)C[C@@]2(C(=O)OC)CCCCC=C12	·	1	·	·	·	·	·
Cc1cc2n(n1)C(c1ccc3c(c1)OCO3)Nc1c(C)cccc1-2 (configuration not stated)	-3	-12	-7	-1	1	·	·
Cc1nnc(N2CCC(C(=O)N3CCCCC3)CC2)c2nn(-c3ccc(Cl)cc3)c(C)c12	-3	-6	1	-3	-1	·	·
Nc1ccc(C(=O)O)c(O)c1	-5	6	-1	0	8	·	·
C=CCn1c(=O)/c(=C\c2ccsc2)s/c1=C(/C#N)C(=O)NCCN1CCOCC1	16*	-6	1	7	21	-0.17	·	Dye-only ctr=-22
CCOC(=O)[C@]12CCC=C1N(Cc1cccc3ccccc13)C(=O)[C@H](CC(=O)N1CCSCC1)C2	·	10	·	·	·	·	·
CCOC(=O)N1CCN(Cc2ccccc2Cl)CC1	15*	-5	-6	2	-2	-0.17	·
CCC(CNc1cc(OC)cc2cccnc12)NC1CCCCC1 (configuration not stated)	17*	71	-16	7	15	0.03	·	Dye-only ctr=-27
CC(C)NC(=O)N(C)C[C@@H]1OCc2cnnn2CCCC(=O)N([C@@H](C)CO)C[C@H]1C	·	-8	·	·	·	·	·
CCCCCCn1c(=O)[nH]c2nc3cc(N)c(C)cc3nc2c1=O	27*	116*	i	627*	49	0.59	49*	Dye-only ctr=-21
COCCCNC(=O)c1ccc2c3c(onc13)-c1ccccc1C2=O	79*	2	-5	6	18	-0.19	·
CCCc1nc2oc3cc(OC)ccc3c(=O)c2c(=O)n1Cc1ccco1	14*	-8	-4	2	0	-0.19	·
Oc1ccc(Nc2nc(-c3ccccc3F)nc3ccccc23)cc1	-4	17*	-6	0	-2	·	8
SMILES	Keap1-Nrf2 PPI	E coli Lon inh	RTF Ca sens inh	cardiac RTF act	LANA DNA inh	Keap1 TSA	eLon confirm	others
CC(=O)c1c(-c2ccccc2)c2cc(Cl)ccc2n(C)c1=O	-4	-10	-3	5	2	·	·
O=C(CSc1nnc2c(n1)[nH]c1ccccc12)Nc1ccc(S(=O)(=O)Nc2ncccn2)cc1	-2	18*	-9	-1	1	·	28*
Cc1ccc(NC(=O)COC(=O)c2ccc([N+](=O)[O-])o2)cc1S(=O)(=O)N1CCCCC1	-6	14	-2	6	1	·	·
COC(=O)c1ccc(C(=O)OC)c(NC(=O)Cc2cccs2)c1	·	-23	·	·	·	·	·
Cn1c(NCCOc2ccccc2Cl)nc2cc(-c3ccc(F)cc3)sc2c1=O	·	1	·	·	·	·	·
CCCC(=O)N1CCC1(C)C(=O)Nc1ncc(C(=O)OC)s1 (configuration not stated)	·	-3	·	·	·	·	·
OC(CN1CCCCC1)c1ccc(Br)cc1 (configuration not stated)	-5	10	-5	-6	-1	·	·
CSCCC(NC(=O)COc1ccccc1)C(=O)N1CCN(c2ccccc2Cl)CC1 (configuration not stated)	3	-8	2	1	-1	·	·
Cc1ccccc1C(=O)N1CCC1(C)C(=O)NC(C)C (configuration not stated)	·	1	·	·	·	·	·
CC(O)CC(=O)OC[C@]12CC[C@H]3[C@@](C)(CC[C@H]4C(C)(C)CCC[C@]34C)[C@@H]1CC(C1=CC(=O)OC1O)O2 (some centres not stated)	·	-4	·	·	·	·	·
Cc1cc2nc3c(=O)[nH]c(=O)[nH]c3nc2c([N+](=O)[O-])c1N	89*	95*	-133	140*	109*	0.18	182*	Dye-only ctr=-27
CC(C)OP(=O)(CCP(=O)(OC(C)C)OC(C)C)OC(C)C	2	17*	-3	8	-1	·	-81
CNC(=S)Nc1cccc(C(=O)OC)c1	41*	3	·	·	·	-0.03	·	Dye-only ctr=-28
CCOC(=O)C1=C[C@@H](C2CCCC2)N(S(=O)(=O)c2ccc([N+](=O)[O-])cc2)[C@H]1c1ccccc1	·	5	·	·	·	·	·
COc1ccc2cnnc(SCC(=O)Nc3ccccc3)c2c1OC	-3	-2	-2	2	1	·	·
Cc1ccc(-c2nnnn2-c2ccccc2C(=O)O)cc1	-1	-4	0	3	-1	·	·
CCOC(=O)c1c(=O)n(O)c2ccc(OC)cc2[n+]1[O-]	19*	83*	-17	26	26	0.01	29*
